Holding throughout (type): functional
The test system of experiment [1] is Plasmodium falciparum. Description: GSK_TCMDC: Inhibition of Plasmodium falciparum 3D7 in whole red blood cells, using parasite LDH activity as an index of growth. Test compounds present at 2uM.
Experiment [2] concerns Plasmodium falciparum. Description: GSK_TCMDC: Inhibition of Plasmodium falciparum Dd2 in whole red blood cells, using parasite LDH activity as an index of growth. Test compounds present at 2uM.
Another experiment relates to HepG2. Description: GSK_TCMDC: Percent inhibition of human HepG2 cell line. Test compounds present at 10uM.

SMILES strings stand for the structures.

Take `COc1ccc2[nH]ccc(=NN=Cc3ccncc3)c2c1`: the Inhibition – broadly, the drop in the measured response relative to a control, in per cent – with Plasmodium falciparum [1] was 99%; in the experiment on Plasmodium falciparum [2] it was 95%; in the experiment with HepG2, 4%.
Regarding `CCCC(=O)Nc1ccc(OCCCCN(CC(C)(C)C)c2ccc(C#N)c(C(F)(F)F)c2)cc1`, the values for the Inhibition in the experiment on Plasmodium falciparum [1], in the experiment with Plasmodium falciparum [2] and with HepG2 were 83%, 69% and 9%, respectively.
For `Cc1cc(=NN=Cc2ccc(Cl)cc2)c2ccc(F)cc2[nH]1` the same measures were 100%, 87% and 6%.
In the case of `Cc1ccc2[nH]c(-c3cc(-c4ccc(CO)cc4)cnc3N)nc2c1.O=C(O)C(F)(F)F`, the Inhibition in the experiment on Plasmodium falciparum [1] is 95%; in the experiment on Plasmodium falciparum [2], 6%; with HepG2 it was 52%.
Taken in the same sequence, the figures for `CC(Cc1ccc(OCc2ccccc2)cc1)Nc1nc(O)c2ccccc2n1.Cl` (stereo unspecified) were 98%, 96% and 2%.
Taken in the same sequence, the figures for `CCn1ccc2c(N3CCCC3=O)cc(C(=O)N[C@@H](Cc3ccccc3)[C@H](O)CNC(C)(C)CCCC(C)C)cc21` were 96%, 98% and 11%.
Taken in the same sequence, the figures for `Cc1cccc(C)c1CNc1ccnc2ccccc12.Cl` were 92%, 10% and 59%.
Turning to `CO/C(=C\C=C\c1cc2cc(Cl)c(Cl)cc2[nH]1)C(=O)NCCCN1CCCC[C@@H]1C`, the Inhibition in the experiment on Plasmodium falciparum [1] came out at 99%; in the experiment on Plasmodium falciparum [2], 83%; with HepG2 it was 33%.
For `CCNc1cc(C(=O)N[C@@H](Cc2ccccc2)[C@H](O)CNC23CC4CC(CC(C4)C2)C3)cc(N2CCCCS2(=O)=O)c1.Cl` the same measures were 98%, 99% and 3%.
As to `CCN(CCCN1CCCCC1)c1cc(C)nc(Nc2ccc(C)c(C)c2)n1.O=C(O)C(F)(F)F`, the Inhibition in the experiment with Plasmodium falciparum [1] is given as 100%; in the experiment on Plasmodium falciparum [2], 60%; in the experiment on HepG2, 30%.
For `CC[C@H](C)[C@@H](C(=O)N1CCOCC1)N1CC[C@H](NS(=O)(=O)CC(C)(C)c2ccc(Cl)cc2)C1=O`, the Inhibition is listed as 100% in the experiment on Plasmodium falciparum [1], 95% in the experiment with Plasmodium falciparum [2] and 0% in the experiment with HepG2.
For `COc1ccc2nc(C)cc(Nc3ccc(Oc4ccc(Cl)cc4)c(Cl)c3)c2c1` the same measures were 100%, 100% and 48%.
Taken in the same sequence, the figures for `Cc1cnc2ccc(NS(=O)(=O)c3sc4ccc(Cl)cc4c3C)cc2c1N1CCNCC1.Cl` were 99%, 0% and 0%.
Taken in the same sequence, the figures for `Cc1nc(-c2ccc(C(F)(F)F)cn2)sc1C(=O)N1CCc2cc3nccc(N4CCN5CCC[C@H]5C4)c3cc21.Cl` were 100%, 72% and 5%.
On to `O=C(NCc1cccc(F)c1)Nc1cccc(-c2cccc(-c3nc4cc(C(F)(F)F)ccc4[nH]3)c2)c1`, for which the results for the Inhibition with Plasmodium falciparum [1], with Plasmodium falciparum [2] and in the experiment with HepG2 were 93%, 32% and 55%, respectively.
For `O=C(Nc1cccc(CN2CCCN(Cc3ccccc3)CC2)c1)c1ccc(Cl)c(Cl)c1.O=C(O)C(F)(F)F` the same measures were 95%, 16% and 23%.
For `N=C(N)NC(=O)Nc1cc(Cl)c(Cl)c(Cl)c1` the same measures were 100%, 100% and 0%.
For `O=C(/C=C/c1ccc(Cl)c(Cl)c1)NCCCCCN1CCCC(CNC(=O)c2sc3ccccc3c2Cl)C1` (stereo unspecified) the same measures were 98%, 0% and 42%.
As to `CCCCCN1CCC(CNS(=O)(=O)c2ccc(C(=O)Nc3cccc(C(F)(F)F)c3)cc2)CC1.O=C(O)C(F)(F)F`, the figures for the Inhibition in the experiment on Plasmodium falciparum [1], in the experiment on Plasmodium falciparum [2] and in the experiment on HepG2 were 98%, 13% and 13%, respectively.
As to `Cc1cccc2nc(-c3ccc(-c4ccc(CN5CCN(CC6CCCN(C)C6)CC5)cc4)s3)[nH]c12.O=C(O)C(F)(F)F` (stereo unspecified), the Inhibition stood at 100% with Plasmodium falciparum [1], 99% in the experiment with Plasmodium falciparum [2] and 63% with HepG2.
Taken in the same sequence, the figures for `O=C(/C=C/c1ccc(Cl)cc1)NCCCCCN1CCCC(C(=O)Nc2cccc(Cl)c2)C1` (stereo unspecified) were 96%, 4% and 21%.
As to `Cc1cc(=O)c(-c2ccc(Oc3ccc(C(F)(F)F)cc3)cc2)c(C)n1O`, the values for the Inhibition in the experiment on Plasmodium falciparum [1], in the experiment with Plasmodium falciparum [2] and with HepG2 were 94%, 78% and 18%, respectively.
Taken in the same sequence, the figures for `O=C(Nc1cccc(CN2CCCN(CCc3ccccc3)CC2)c1)c1ccc(Cl)c(Cl)c1.O=C(O)C(F)(F)F` were 86%, 15% and 41%.
Turning to `COc1ccccc1CN1CCC(CNC(=O)c2cc(-c3ccc(N(C)C)cc3)cs2)C1.O=C(O)C(F)(F)F` (stereo unspecified), the Inhibition with Plasmodium falciparum [1] came out at 82%; with Plasmodium falciparum [2], 16%; with HepG2 it was 17%.
For `COc1ccc(Cc2c(N)nc3nc(N)nc(N)c3c2C)cc1.Cl` the same measures were 94%, 3% and 64%.
For `COc1ccc(-n2nc(C(=O)NCc3ccccc3OC)c3ccccc3c2=O)cc1` the same measures were 100%, 94% and 2%.
For `CS(=O)(=O)c1ccc(CCNCc2ccc(-c3ccc(CN(C(=O)c4ccc(Cl)nc4)C4CCN(Cc5ccccc5)CC4)cc3)nc2)cc1.O=C(O)C(F)(F)F` the same measures were 93%, 70% and 24%.

The values are drawn from ChEMBL document CHEMBL1157539, “Thousands of chemical starting points for antimalarial lead identification” (Nature, 2010).
